Seven compounds from PubChem BioAssay (Tox21) can be followed below.

Assay [1] is described as follows: qHTS assay to identify small molecule antagonists of the glucocorticoid receptor (GR) signaling pathway - cell viability counter screen (AID 720693). Also: nearly all actives have a fitted effect of over 55% in size. Also: potency is read from the fitted curve at half-maximal effect. On the technique in general: In qHTS, concentration-response curves come from the screen itself.
Assay [2] is described as follows: qHTS assay for identifying genotoxic compounds that show differential cytotoxicity against isogenic chicken DT40 cell lines with known DNA damage response pathways - wild type cell line (AID 743012). Also: nearly all actives have a fitted effect of over 60% in size. Also: potency is read from the fitted curve at half-maximal effect. In a few lines:
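Luminescent ATP viability signal (CellTiter-Glo, 30 min RT) recorded after wild type DT40 cells were incubated with compounds for 40 h at 37 C/5% CO2.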

Assay [3] in a line: qHTS assay for identifying genotoxic compounds that show differential cytotoxicity against isogenic chicken DT40 cell lines with known DNA damage response pathways - Rev3 mutant cell line (AID 743014). Also: nearly all actives have a fitted effect of over 55% in size. Also: potency is read from the fitted curve at half-maximal effect.
Assay [4] can be described thus: qHTS assay for identifying genotoxic compounds that show differential cytotoxicity against isogenic chicken DT40 cell lines with known DNA damage response pathways - Rad54/Ku70 mutant cell line (AID 743015). Also: nearly all actives have a fitted effect of over 60% in size. Also: potency is read from the fitted curve at half-maximal effect.
Assay [5] can be described thus: qHTS assay to identify small molecule antagonists of the androgen receptor (AR) signaling pathway - cell viability counter screen (AID 743033; also: nearly all actives have a fitted effect of over 45% in size; also: potency is read from the fitted curve at half-maximal effect).
The target of assay [6] is Androgen receptor (Homo sapiens) (UniProt P10275). The experiment in a line: qHTS assay to identify small molecule antagonists of the androgen receptor (AR) signaling pathway (AID 743035; active = well fitted inhibition curve with a large enough effect in the signal ratio in the repeat runs, not every such curve was filed as active; the % refers to the signal ratio; also: potency is read from the fitted curve at half-maximal effect). In a few lines: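 Quantitative HTS of the Tox21 10K library used HEK293 AR-UAS-bla cells stimulated with R1881 alongside compound for 16 h at 37C, followed by beta-lactamase FRET detection (LiveBLAzer B/G, 2 h, RT).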

The target is the same in assay [7]. The experiment in a line: qHTS assay to identify small molecule agonists of the androgen receptor (AR) signaling pathway using the MDA cell line (AID 743040; also: nearly all actives have a fitted effect of over 20% in size). In short, it runs like this:
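Luciferase read-out, ONE-Glo, 30 min RT. Cells: MDA-kb2 AR-luc, MMTV promoter with AR and GR response elements. Compound exposure 16 h, 37C, 0% CO2, after 5 h pre-incubation. qHTS agonist mode.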

The target is the same in assay [8]. Nature of the assay: qHTS assay to identify small molecule antagonists of the androgen receptor (AR) signaling pathway using the MDA cell line (AID 743042; also: nearly all actives have a fitted effect of over 55% in size; also: potency is read from the fitted curve at half-maximal effect). In short, it runs like this:
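MDA-kb2 breast carcinoma cells carrying MMTV-luciferase (AR/GR responsive) were co-treated with compounds and the agonist R1881 for 16 h at 37C. Inhibition read as ONE-Glo luminescence; CellTiter-Fluor fluorescence measured in parallel for cytotoxicity.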

The nature of assay [9]: qHTS assay to identify small molecule antagonists of the thyroid receptor (TR) signaling pathway - cell viability counter screen (AID 743064). Also: nearly all actives have a fitted effect of over 50% in size. Also: potency is read from the fitted curve at half-maximal effect. In short, it runs like this: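 GH3.TRE-Luc rat pituitary cells carrying a TRE-luciferase reporter were treated with compound plus 1 nM T3 (final) for 23.5 h at 37 °C. Viability was then read in the same wells by CellTiter-Fluor fluorescence after a further 30 min.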

Assay [10] can be described thus: qHTS assay to identify small molecule antagonists of the thyroid receptor (TR) signaling pathway (AID 743065). Also: nearly all actives have a fitted effect of over 55% in size. Also: potency is read from the fitted curve at half-maximal effect. In short, it runs like this: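 GH3.TRE-Luc rat pituitary cells (two TREs driving luciferase) were dosed with compound, then stimulated with 1 nM T3 (final) for 23.5 h at 37 C. ONE-Glo luminescence was the read-out, with CellTiter-Fluor fluorescence as the cytotoxicity counter-screen.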

Assay [11] has as its system thyroid hormone receptor (rat, GH3 cells). The experiment in a line: qHTS assay to identify small molecule agonists of the thyroid receptor (TR) signaling pathway (AID 743066; calls by dose curve).
The nature of assay [12]: qHTS assay to identify small molecule antagonists of the estrogen receptor alpha (ER-alpha) signaling pathway - cell viability counter screen (AID 743074; calls by dose curve;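 also: HEK293 cells carrying ER-alpha-UAS-bla reporter stimulated with 17beta-estradiol; nearly all actives have a fitted effect of over 45% in size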; also: potency is read from the fitted curve at half-maximal effect).
Assay [13] in a line: qHTS assay to identify small molecule antagonists of the estrogen receptor alpha (ER-alpha) signaling pathway using the BG1 cell line - cell viability counter screen (AID 743081).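 Also: compound given together with 17beta-estradiol as the ER stimulus; nearly all actives have a fitted effect of over 45% in size.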 Also: potency is read from the fitted curve at half-maximal effect.
For another assay, the target named is Aromatase (Homo sapiens) (UniProt P11511). The experiment in a line: qHTS assay to identify aromatase inhibitors (AID 743083). Also: nearly all actives have a fitted effect of over 55% in size. Also: potency is read from the fitted curve at half-maximal effect.
A short description of assay [14]: qHTS assay to identify small molecule antagonists of the androgen receptor (AR) signaling pathway using the MDA cell line - cell viability counter screen (AID 743041; also: nearly all actives have a fitted effect of over 45% in size; also: potency is read from the fitted curve at half-maximal effect). In a few lines:
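Cytotoxicity counter screen: MDA-kb2 AR-luc cells, compound + R1881, 16 h, 37C, 0% CO2; CellTiter-Fluor added at 15.5 h, fluorescence read after 30 min.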

The target of assay [15] is Estrogen receptor (Homo sapiens) (UniProt P03372). The experiment in a line: qHTS assay to identify small molecule agonists of the estrogen receptor alpha (ER-alpha) signaling pathway (AID 743075; calls by dose curve;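 also: HEK293 GripTite cells with ER-alpha and UAS-driven beta-lactamase reporter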; also: potency is read from the fitted curve at half-maximal effect). The settings on record: HEK293 ER-alpha-UAS-bla, beta-lactamase FRET ratio, 18 h; activation: at 70.1 µM (top of the series).
Assay [16] shares this target. The experiment in a line: qHTS assay to identify small molecule agonists of the estrogen receptor alpha (ER-alpha) signaling pathway using the BG1 cell line (AID 743079). Also: nearly all actives have a fitted effect of over 20% in size. The settings on record: BG1Luc4E2 cells, ERE-luciferase agonist, 22 h.
Assay [17] has the same target. The experiment in a line: qHTS assay to identify small molecule antagonists of the estrogen receptor alpha (ER-alpha) signaling pathway (AID 743069; active = well fitted curve in the direction sought with a large enough effect in the signal ratio in the repeat runs, not every such curve was filed as active; the % refers to the signal ratio). In a few lines:
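Beta-lactamase FRET fluorescence is read after 2 hr at room temperature with LiveBLAzer B/G substrate. Before that, ER-alpha-bla HEK293 cells sit 4 hr after plating, then receive compound plus 17beta-estradiol and incubate 18 hr at 37C.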

The nature of assay [18]: qHTS assay to identify small molecule antagonists of the estrogen receptor alpha (ER-alpha) signaling pathway using the BG1 cell line (AID 743080; calls by dose curve;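 also: BG1 cells stimulated with 17beta-estradiol alongside compound; nearly all actives have a fitted effect of over 25% in size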). In a few lines: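 Luciferase inhibition measured with ONE-Glo after 30 min at RT in BG1Luc4E2 cells given test compounds and 17beta-estradiol for 21.5 h at 37 C; CellTiter-Fluor viability read in the same wells beforehand.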

“And” between values parts separate entries of the source, which are not always exact repeats. Equal values may be shown once. A number with no mark means an inactive call. Records with an inconclusive call do not appear. The source made the active and inactive calls. Unless noted, calls follow the shape of the dose curve; as a rule, active = well fitted curve in the direction sought with a large enough effect in the repeat runs; inconclusive = weak or mixed curves; inactive = no such curve, though single readings can be large; an effect the other way counts as inactive or inconclusive.
% is scaled to controls: 0 for no effect and ±100 for the full control effect.

Sequence of Androgen receptor (Homo sapiens) (P10275 whole entry, looked up): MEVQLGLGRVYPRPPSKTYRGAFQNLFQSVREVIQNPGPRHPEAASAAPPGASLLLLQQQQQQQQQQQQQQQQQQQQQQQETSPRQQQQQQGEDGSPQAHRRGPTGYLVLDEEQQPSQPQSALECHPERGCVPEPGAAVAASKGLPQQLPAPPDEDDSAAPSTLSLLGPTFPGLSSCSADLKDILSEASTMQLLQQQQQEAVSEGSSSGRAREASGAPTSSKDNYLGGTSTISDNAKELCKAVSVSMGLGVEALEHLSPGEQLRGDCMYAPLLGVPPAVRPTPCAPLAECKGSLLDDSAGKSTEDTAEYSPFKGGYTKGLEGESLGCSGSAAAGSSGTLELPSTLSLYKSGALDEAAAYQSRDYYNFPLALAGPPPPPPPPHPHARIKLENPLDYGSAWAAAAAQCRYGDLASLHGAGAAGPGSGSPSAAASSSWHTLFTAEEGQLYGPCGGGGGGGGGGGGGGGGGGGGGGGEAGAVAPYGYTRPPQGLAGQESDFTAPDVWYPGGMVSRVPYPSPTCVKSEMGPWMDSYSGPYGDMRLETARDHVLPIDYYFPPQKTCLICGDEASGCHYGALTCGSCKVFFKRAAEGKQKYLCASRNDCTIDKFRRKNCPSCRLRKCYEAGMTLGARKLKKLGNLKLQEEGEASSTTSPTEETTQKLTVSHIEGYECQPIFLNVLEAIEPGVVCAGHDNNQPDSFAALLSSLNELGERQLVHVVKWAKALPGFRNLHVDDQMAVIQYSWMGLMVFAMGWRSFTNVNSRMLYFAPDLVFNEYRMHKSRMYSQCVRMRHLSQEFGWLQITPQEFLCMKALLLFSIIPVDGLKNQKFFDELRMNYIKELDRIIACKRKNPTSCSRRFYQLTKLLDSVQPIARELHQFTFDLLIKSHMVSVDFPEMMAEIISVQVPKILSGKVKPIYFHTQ
Sequence of Estrogen receptor (Homo sapiens) (P03372 whole entry, looked up): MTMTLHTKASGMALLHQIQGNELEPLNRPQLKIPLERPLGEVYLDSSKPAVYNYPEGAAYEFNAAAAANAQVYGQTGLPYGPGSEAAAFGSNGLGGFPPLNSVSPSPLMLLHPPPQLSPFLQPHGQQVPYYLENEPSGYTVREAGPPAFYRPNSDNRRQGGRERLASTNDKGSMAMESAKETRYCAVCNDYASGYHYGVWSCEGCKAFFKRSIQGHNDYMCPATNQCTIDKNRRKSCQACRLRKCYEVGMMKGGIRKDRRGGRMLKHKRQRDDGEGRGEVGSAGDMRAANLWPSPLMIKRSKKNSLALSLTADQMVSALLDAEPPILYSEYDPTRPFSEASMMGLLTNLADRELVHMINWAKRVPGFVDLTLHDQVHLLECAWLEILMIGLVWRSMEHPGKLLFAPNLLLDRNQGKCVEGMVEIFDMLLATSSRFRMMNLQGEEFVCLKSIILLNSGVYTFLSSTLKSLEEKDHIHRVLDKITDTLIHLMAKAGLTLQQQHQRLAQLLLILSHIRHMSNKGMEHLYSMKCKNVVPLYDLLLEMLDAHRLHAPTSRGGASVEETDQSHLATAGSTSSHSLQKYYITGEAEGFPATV
Sequence of Aromatase (Homo sapiens) (P11511 whole entry, looked up): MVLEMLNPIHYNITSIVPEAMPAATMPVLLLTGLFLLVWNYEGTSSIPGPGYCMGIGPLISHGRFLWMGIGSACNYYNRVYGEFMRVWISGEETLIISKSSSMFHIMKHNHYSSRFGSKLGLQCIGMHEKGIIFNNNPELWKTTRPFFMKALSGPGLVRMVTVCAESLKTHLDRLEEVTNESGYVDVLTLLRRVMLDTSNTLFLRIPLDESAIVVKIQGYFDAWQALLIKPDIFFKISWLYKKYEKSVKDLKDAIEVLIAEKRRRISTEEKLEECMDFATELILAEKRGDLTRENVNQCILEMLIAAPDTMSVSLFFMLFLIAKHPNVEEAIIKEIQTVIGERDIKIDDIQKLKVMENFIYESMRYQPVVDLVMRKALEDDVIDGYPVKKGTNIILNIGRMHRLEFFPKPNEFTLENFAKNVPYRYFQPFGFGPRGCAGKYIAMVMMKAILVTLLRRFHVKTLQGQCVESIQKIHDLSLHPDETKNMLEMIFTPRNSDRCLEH

Turning to `CCCCCCCCCCC=O`, the Potency entry in assay [1], in assay [2], in [3], in [4], in [5] and in assay [6] was “inactive” in each case. Also, the Potency entry in assay [7], in assay [8], in [9], in assay [10], in assay [11] and in assay [12] was “inactive” each time. The Potency result (in assay [13]; in the assay with Aromatase (Homo sapiens)) was “inactive” in each case.
As for `O=C1C=CC(=O)N1`, the Potency is 31.7 µM (active) in assay [1]; 6.28 µM (active) in assay [2]; 2.5 µM (active) in assay [3]; 5.59 µM (active) in assay [4]; 22.5 µM (active) in assay [5]; 55.9 µM (active) in assay [14]. The Potency in [8] was 31.4 µM (active); in assay [9], 9.95 µM (active); in assay [12], 56.4 µM (active); with Aromatase (Homo sapiens), 8.86 µM (active). Moreover, the Potency entry in assay [7] and in assay [15] was “inactive” in each case. The activation in [16] (at 95 µM (top of the series)) was -8.49%.
Regarding `OCCN(CCO)c1nc(N2CCCCC2)c2nc(N(CCO)CCO)nc(N3CCCCC3)c2n1`, the Potency entry in assay [1], in assay [5], in assay [7], in [8], in [11] and in assay [12] was “inactive” throughout. Also, the Potency entry in the assay with Aromatase (Homo sapiens) was “inactive”. Besides, the Potency in assay [2] was 11.9 µM (active); in [3] it was 9.44 µM (active); in assay [4], 10.6 µM (active).
For `CCCCC(CC)CN=C(N)NC(N)=NCCCCCCN=C(N)NC(N)=NCC(CC)CCCC` (stereo not drawn), the Potency in assay [1] is 19 µM (active); in [2], 8.41 µM (active); in [3] it was 11.9 µM (active); in assay [4] it was 10.6 µM (active); in assay [5], 13.4 µM (active); in assay [14] it was 26.6 µM (active). The Potency is 16.8 µM (active) in assay [8]; 7.5 µM (active) in [9]; 6.68 µM (active) in [10]; 10.7 µM (active) in [12]; 18.8 µM (active) with Aromatase (Homo sapiens). Also, the Potency result in assay [7] was “inactive”.
`COc1cccc2c1C(=O)c1c(O)c3c(c(O)c1C2=O)C[C@@](O)(C(=O)CO)C[C@@H]3O[C@H]1C[C@H](N)[C@H](O[C@@H]2CCCCO2)[C@H](C)O1`: the Potency in assay [1] is 21.3 µM (active); in assay [2], 0.188 µM (active); in [3], 0.237 µM (active); in assay [4] it was 0.0298 µM (active); in [6], 8.49 µM (active); in assay [8] it was 4.22 µM (active). The Potency in assay [9] was 1.68 µM (active); in assay [10], 0.841 µM (active); in assay [15], 4.25 µM [activator] (active); in [13], 9.44 µM (active). The Potency result (in assay [5]; in assay [7]; in [12]; with Aromatase (Homo sapiens)) was “inactive” each time.
With `O=c1cc(-c2ccc(O)cc2)oc2cc(O)cc(O)c12`, the Potency in assay [1] is 49 µM (active); in assay [2] it was 27.3 µM (active); in assay [3], 69.5 µM (active) and 27.3 µM (active); in assay [4], 31 µM (active) and 13.7 µM (active); in [9] it was 55.2 µM (active); in assay [10], 61.9 µM (active) and 30.6 µM (active). In addition, the Potency result in assay [5], in [14] and in [11] was “inactive” in each case.
Consider `Cn1cc(C(=O)[C@@H]2CCc3nc[nH]c3C2)c2ccccc21`, for which the Potency entry in [1], in assay [2], in assay [3], in assay [4], in [5] and in [14] was “inactive” each time. Besides, the Potency entry in [9], in [10], in assay [11], in assay [17], in [12] and in assay [15] was “inactive” in each case. For the same compound, the Potency result (in [18]; in assay [13]; in the assay with Aromatase (Homo sapiens)) was “inactive” throughout. The activation in [16] (at 70.3 µM (top of the series)) was 5.8%.
